Records with an inconclusive call do not appear. A number with no mark means an inactive call. The source made the active and inactive calls. Unless noted, the call rests on the fitted dose curve; in most records, active means well fitted curve in either direction with a large enough effect (not every such curve was filed as active); inconclusive means small, poorly fitted or top-dose-only effect, or another doubt; inactive means flat fitted curve, though single readings scatter.

Chain of Cytochrome P450 1A2 (Homo sapiens) (P05177 whole entry, looked up): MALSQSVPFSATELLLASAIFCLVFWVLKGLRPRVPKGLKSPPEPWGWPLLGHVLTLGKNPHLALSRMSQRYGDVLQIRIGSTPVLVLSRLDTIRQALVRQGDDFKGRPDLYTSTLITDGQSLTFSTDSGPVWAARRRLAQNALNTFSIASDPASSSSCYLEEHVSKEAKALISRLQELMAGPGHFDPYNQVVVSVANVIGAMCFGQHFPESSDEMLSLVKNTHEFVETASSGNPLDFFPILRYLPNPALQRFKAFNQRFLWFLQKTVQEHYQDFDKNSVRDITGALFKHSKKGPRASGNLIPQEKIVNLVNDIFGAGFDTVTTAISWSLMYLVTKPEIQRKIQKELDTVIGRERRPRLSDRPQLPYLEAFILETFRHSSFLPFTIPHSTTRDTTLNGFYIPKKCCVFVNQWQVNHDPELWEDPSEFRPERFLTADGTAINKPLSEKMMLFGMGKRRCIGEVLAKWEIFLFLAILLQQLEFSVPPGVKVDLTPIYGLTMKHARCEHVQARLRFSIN

One test addresses Cytochrome P450 1A2 (Homo sapiens) (UniProt P05177). Put plainly: p450-cyp1a2 (AID 410; calls by dose curve; further: potency means the concentration at half of the fitted maximal effect;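 on activity change, negative = inhibition: -100% = full effect of reference inhibitor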). Particulars: recombinant CYP1A2, luciferin-ME demethylation, luminescence; series mostly up to 57 µM. The method, boiled down:
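Inhibition was calculated relative to 57 uM furafylline (full inhibition). The reaction used human CYP1A2 at 20nM with Luciferin-ME at its Km, 100uM, driven by an NADPH-regenerating system for 60 min at room temperature.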
Regarding `CN1CCN(c2ncncc2-c2ccccc2C(F)(F)F)CC1`, the Potency is 31.6 µM (active).
Same read-out and setting: under `O=c1c(-c2ccccc2)nc2cnc(N3CCNCC3)nc2n1-c1ccccc1` stands 7.94 µM (active).
With `COCCn1c(=O)c(-c2ccc(Cl)cc2)nc2cnc(OC)nc21`, the Potency was 0.398 µM (active).
On to `CN1CCN(c2ncnc3ccc(-c4ccccc4C#N)cc23)CC1`, for which the Potency was 3.16 µM (active).
As for `CN1CCN(c2ncc3nc(CCc4ccccc4)c(=O)n(Cc4ccc(F)cc4)c3n2)CC1`, the Potency entry is “inactive”.
In the case of `N#CCCn1c(=O)c(-c2ccc(Cl)cc2)nc2cnc(OCc3ccccc3)nc21`, the Potency is 2 µM (active).
For the compound `COc1ccc(CNc2ncnc3ccc(-c4ccccc4OC)cc23)c(OC)c1`, the Potency is 3.16 µM (active).
Same read-out and setting: under `COCCn1c(=O)c(-c2cn(C)c3ccccc23)nc2cnc(N3CCNCC3)nc21` stands 12.6 µM (active); under `COc1ccc(-n2c(=O)cnc3cnc(N4CCNCC4)nc32)cc1`, 12.6 µM (active); under `O=c1cnc2cnc(N3CCNCC3)nc2n1Cc1ccc(F)cc1`, 15.8 µM (active).
On the same count and under the same terms, under `CN(C)c1ccc(-c2nccc(NCCN3CCOCC3)n2)cc1` stands 1.26 µM (active); under `COCCn1c(=O)c(-c2ccc(OC)cc2)nc2cnc(N3CCNCC3)nc21`, 6.31 µM (active); under `O=C(Nc1cccc(F)c1)N1CCCC2(CCNCC2)C1`, “inactive”.
As for `Cc1ccccc1-c1nc(N2CCN(C)CC2)c2ccccc2n1`, the Potency was 3.98 µM (active).
As for `COc1ccc(-n2c(=O)c(-c3ccccc3)nc3cnc(N4CCNCC4)nc32)cc1`, the Potency is 15.8 µM (active).
`O=C(c1ccco1)N1CCC[C@@]2(CCN(c3ccncc3)C2)C1`: the Potency was 12.6 µM (active).

Test system in a further test: not listed separately
The experiment in a line: NFAT Signaling Pathway (AID 444).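 Further: carbachol stimulus at about its EC50 of 1 µM final; on the % scale 0 is the no-effect control and ±100 the full control effect.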 Particulars: Jurkat NFAT-bla M1, carbachol, beta-lactamase ratio, 5 h; at 7.69 µM (top of the series) unless noted. The gist of the method: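 Jurkat cells with NFAT-driven β-lactamase reporter and co-expressed M1 receptor, stimulated with carbachol (final 1 uM, ~EC50), compound titration, 5 h at 37 °C. CCF4 loaded 1 h at RT; 460/530 nm ratio gave %activity and AC50.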
With `COCCn1c(=O)c(-c2ccc(Cl)cc2)nc2cnc(OCc3ccccc3)nc21`, the activity change, negative = inhibition is 1.06%.
On the same count and under the same terms, under `Cc1ccccc1-c1nccc(Nc2ccc(F)cc2)n1` stands -3.97%; under `COCCn1c(=O)c(-c2ccc(Cl)cc2)nc2cnc(OC)nc21`, 0.766%.
For `Cc1nc2cnc(N3CCNCC3)nc2n(CCc2ccccc2)c1=O`, the activity change, negative = inhibition was -13.2%.
Turning to `CN1CCN(c2ncc3nc(CCc4ccccc4)c(=O)n(Cc4ccc(F)cc4)c3n2)CC1`, the activity change, negative = inhibition is -12.2%.
On the same count and under the same terms, for `COc1ccc(Oc2ncc3nc(-c4cccs4)c(=O)n(CCC#N)c3n2)cc1` the value was -5.68%; for `COc1ccc(Oc2ncc3nc(CCc4ccccc4)c(=O)n(C[C@H]4CCCO4)c3n2)cc1`, -6.61%.
Consider `COc1ccc(CNc2ncnc3ccc(-c4ccccc4OC)cc23)c(OC)c1`, for which the activity change, negative = inhibition was -17.9%.
On to `Clc1ccccc1-c1nc(N2CCNCC2)c2ccccc2n1`, for which the activity change, negative = inhibition was -0.528%.
`COCCn1c(=O)c(CCc2ccccc2)nc2cnc(N3CCN(C)CC3)nc21`: the activity change, negative = inhibition was -7.4%.
Regarding `COc1cccc(Cn2c(=O)c(C)nc3cnc(N4CCNCC4)nc32)c1`, the activity change, negative = inhibition was -10.9%.
Consider `O=c1c(-c2ccc(Cl)cc2)nc2cnc(Oc3ccccc3)nc2n1C1CC1`, for which the activity change, negative = inhibition is -2.33%.
With `COc1cccc(-c2nc(N3CCN(C)CC3)c3ccccc3n2)c1`, the activity change, negative = inhibition is 12.1%.
As for `COCCn1c(=O)c(-c2cn(C)c3ccccc23)nc2cnc(N3CCNCC3)nc21`, the activity change, negative = inhibition is 18.5%.
Regarding `COc1ccc(-n2c(=O)cnc3cnc(N4CCNCC4)nc32)cc1`, the activity change, negative = inhibition was 0.78%.
Turning to `Cc1noc(C)c1-c1nc(N2CCNCC2)c2ccccc2n1`, the activity change, negative = inhibition is -3.25%.
Turning to `CN(C)c1ccc(-c2nccc(NCCN3CCOCC3)n2)cc1`, the activity change, negative = inhibition is 7.2%.
Consider `Cc1ccccc1-c1nc(N2CCN(C)CC2)c2ccccc2n1`, for which the activity change, negative = inhibition is 0.11%.
For `Cn1c(=O)c(CCc2ccccc2)nc2cnc(OCc3ccccc3)nc21`, the activity change, negative = inhibition was -3.3%.
Turning to `COc1ccc(Oc2ncc3nc(-c4ccccc4)c(=O)n(C4CC4)c3n2)cc1`, the activity change, negative = inhibition was 5.68%.

The values above are taken from PubChem BioAssay (NCATS).
